Source: PubChem BioAssay (Tox21)
Several values for one entry are separate records, joined by “and”; a condition that tells them apart may be missing. Equal values may be shown once. Where a structure was tested more than once in an assay, its records may differ in their call. Activity calls are given as the source filed them. Entries that show only a call come without a potency. Unless noted, calls follow the shape of the dose curve; as a rule, active = well fitted curve in the direction sought with a large enough effect in the repeat runs; inconclusive = weak or mixed curves; inactive = no such curve, though single readings can be large; an effect the other way counts as inactive or inconclusive.

Tests used:
[1] = qHTS assay to identify small molecule antagonists of the thyroid receptor (TR) signaling pathway (AID 743065); also: nearly all actives have a fitted effect of over 55% in size; also: potency is read from the fitted curve at half-maximal effect
In short: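 Antagonism measured as loss of luciferase signal in GH3 cells stably carrying a TRE-luciferase reporter, co-treated with compound and T3 (1 nM final) for 23.5 h at 37 C. Viability was read in the same well by CellTiter-Fluor.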

[2] = tested on: thyroid hormone receptor (rat, GH3 cells); experiment: qHTS assay to identify small molecule agonists of the thyroid receptor (TR) signaling pathway (AID 743066; calls by dose curve)
[3] = qHTS assay to identify small molecule antagonists of the estrogen receptor alpha (ER-alpha) signaling pathway - cell viability counter screen (AID 743074; calls by dose curve;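 also: HEK293 cells carrying ER-alpha-UAS-bla reporter stimulated with 17beta-estradiol; nearly all actives have a fitted effect of over 45% in size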)
[4] = molecular target: Estrogen receptor (Homo sapiens) (UniProt P03372); experiment: qHTS assay to identify small molecule agonists of the estrogen receptor alpha (ER-alpha) signaling pathway (AID 743075; calls by dose curve; also: potency is read from the fitted curve at half-maximal effect)
[5] = molecular target: Estrogen receptor (Homo sapiens) (UniProt P03372); experiment: qHTS assay to identify small molecule agonists of the estrogen receptor alpha (ER-alpha) signaling pathway using the BG1 cell line (AID 743079); also: nearly all actives have a fitted effect of over 20% in size; also: potency is read from the fitted curve at half-maximal effect
[6] = qHTS assay to identify small molecule antagonists of the estrogen receptor alpha (ER-alpha) signaling pathway using the BG1 cell line - cell viability counter screen (AID 743081);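 also: compound given together with 17beta-estradiol as the ER stimulus; series mostly up to about 70 µM; nearly all actives have a fitted effect of over 45% in size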
[7] = molecular target: Aromatase (Homo sapiens) (UniProt P11511); experiment: qHTS assay to identify aromatase inhibitors (AID 743083); also: nearly all actives have a fitted effect of over 55% in size; also: potency is read from the fitted curve at half-maximal effect
[8] = qHTS assay to identify aromatase inhibitors - cell viability counter screen (AID 743084);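 also: cells stimulated with testosterone during compound exposure; nearly all actives have a fitted effect of over 55% in size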; also: potency is read from the fitted curve at half-maximal effect
[9] = molecular target: Estrogen receptor (Homo sapiens) (UniProt P03372); experiment: qHTS assay to identify small molecule antagonists of the estrogen receptor alpha (ER-alpha) signaling pathway (AID 743069; active = well fitted curve in the direction sought with a large enough effect in the signal ratio in the repeat runs, not every such curve was filed as active; inconclusive = weak or mixed curves, or effect the other way; inactive = no such curve, though single readings can be large or run the other way; the % refers to the signal ratio)
In short: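 Compound effects are measured against 17beta-estradiol stimulation in HEK293 cells with a UAS-controlled beta-lactamase reporter for ER-alpha. Exposure lasts 18 hr at 37C; LiveBLAzer B/G FRET substrate follows for 2 hr at room temperature.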

[10] = qHTS assay to identify small molecule antagonists of the estrogen receptor alpha (ER-alpha) signaling pathway using the BG1 cell line (AID 743080; calls by dose curve;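 also: BG1 cells stimulated with 17beta-estradiol alongside compound; nearly all actives have a fitted effect of over 25% in size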; also: potency is read from the fitted curve at half-maximal effect)
In short: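 After 5 days in phenol-red-free 10% charcoal-stripped FBS medium, BG1-Luc-4E2 cells were seeded, left 24 h at 37 C, co-treated with compounds and 17beta-estradiol for 21.5 h, then assayed for viability and luciferase.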

Sequence of Estrogen receptor (Homo sapiens) (P03372 whole entry, looked up): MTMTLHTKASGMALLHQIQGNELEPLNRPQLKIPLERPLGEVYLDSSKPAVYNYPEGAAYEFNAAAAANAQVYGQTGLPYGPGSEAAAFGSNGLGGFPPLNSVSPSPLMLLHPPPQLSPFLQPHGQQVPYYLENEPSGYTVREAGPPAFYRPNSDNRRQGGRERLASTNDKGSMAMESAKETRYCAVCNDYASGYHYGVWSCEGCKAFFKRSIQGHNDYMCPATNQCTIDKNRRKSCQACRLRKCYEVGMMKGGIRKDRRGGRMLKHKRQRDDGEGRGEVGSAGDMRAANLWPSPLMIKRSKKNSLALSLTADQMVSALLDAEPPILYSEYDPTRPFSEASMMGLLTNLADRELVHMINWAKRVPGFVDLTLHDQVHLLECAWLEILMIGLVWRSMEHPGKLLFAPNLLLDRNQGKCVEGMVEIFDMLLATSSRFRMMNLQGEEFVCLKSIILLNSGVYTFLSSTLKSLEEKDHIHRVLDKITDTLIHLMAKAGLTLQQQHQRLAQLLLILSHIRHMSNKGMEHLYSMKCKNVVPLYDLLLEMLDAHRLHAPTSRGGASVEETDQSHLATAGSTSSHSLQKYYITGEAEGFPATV
Sequence of Aromatase (Homo sapiens) (P11511 whole entry, looked up): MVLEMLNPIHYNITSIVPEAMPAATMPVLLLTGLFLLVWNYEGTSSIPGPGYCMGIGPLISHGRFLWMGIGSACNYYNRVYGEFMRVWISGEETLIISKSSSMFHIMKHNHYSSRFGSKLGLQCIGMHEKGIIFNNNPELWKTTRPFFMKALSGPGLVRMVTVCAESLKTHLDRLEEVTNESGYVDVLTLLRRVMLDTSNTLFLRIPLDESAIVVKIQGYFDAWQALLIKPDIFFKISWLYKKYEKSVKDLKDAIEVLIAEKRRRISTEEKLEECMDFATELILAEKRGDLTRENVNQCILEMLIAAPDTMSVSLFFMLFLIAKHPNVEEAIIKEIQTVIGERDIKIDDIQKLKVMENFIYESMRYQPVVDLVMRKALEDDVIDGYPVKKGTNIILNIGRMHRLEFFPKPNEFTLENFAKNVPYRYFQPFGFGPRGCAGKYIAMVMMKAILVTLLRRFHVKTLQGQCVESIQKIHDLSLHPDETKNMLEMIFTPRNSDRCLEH

Structure (SMILES)	Potency [1]	Potency [2]	Potency [3]	Potency [4]	Potency [5]	Potency [6]	Potency [7]	Potency [8]	Potency [9]	Potency [10]
O=C(CCl)CCl	25.2 µM (active) and 8.63 µM (active)	inactive	inactive	50.7 µM [activator] (active) and 1.1 µM [inconclusive] (active)	inactive	inactive	44.9 µM (active) and 8.63 µM (active)	15.4 µM (active)		
N#CC(C#N)=Cc1ccc(O)c(O)c1	26.6 µM (active)	inactive	inactive		inactive	inactive	inactive	inactive	inactive	inactive
COP(=O)(OC)OC(Br)C(Cl)(Cl)Br (centres undefined)	54.5 µM (active) and 48.6 µM (active)	inactive	inactive	61.7 µM [inconclusive] (active) and inactive	inactive	inactive	61.2 µM (active) and 61.1 µM (active)	48.6 µM (active)		
OC[P+](CO)(CO)CO	inactive	inactive	inactive			inactive	inactive	61.8 µM (active) and inactive		inactive
c1ccc2sc(SNC3CCCCC3)nc2c1	inactive	inactive	inactive	inactive		inactive	inactive	inactive	inactive	inactive
CC(C)(C)N(NC(=O)c1ccc(Cl)cc1)C(=O)c1ccccc1	inactive	inactive	inactive	inactive			inactive	7.65 µM (active)	inactive	inactive
CC(C)c1ccc(NC(=O)N(C)C)cc1	inactive	inactive	inactive	inactive		inactive	inactive	inactive	inactive	
NP(N)(=O)NC(=O)c1ccc(F)cc1	inactive	inactive	inactive	inactive		inactive	inactive	inactive	inactive	inactive
CCCCC(CC)COC(=O)c1c(Br)c(Br)c(Br)c(Br)c1C(=O)OCC(CC)CCCC (centres undefined)	inactive	inactive		inactive	inactive	inactive	inactive	inactive	inactive	inactive
CCCCNC(=O)OCC#CI				inactive						60.8 µM (active) and 68.6 µM (active)
C[N+]1(CCF)[C@@H]2CC[C@H]1CC(OC(=O)C(O)(c1ccccc1)c1ccccc1)C2 (some centres undefined)					15 µM (active)					inactive
